The first experiment has as its system PPARa:RXRa (NR concentration 270 nM, RXRa partner concentration 90 nM). In words: PBM binding z-score (relative to random genomic background probes); higher = stronger binding; sequences stand for … in GC…GCGATTGACAGCGTAGAATGAAGG
The method in brief:
(§1)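 For binding z-scores, the reference was random background probes on custom Agilent 4×180K protein-binding microarrays. These arrays were incubated 1 h with ligand-free nuclear receptor dimers in PBS pH 7.4, 2% milk, 0.02% Triton X-100, 1 mM DTT, 0.2 mg/mL BSA and 0.4 mg/ml salmon testes DNA. Fluorescence was scanned after antibody detection of each partner (one per run) and regression-normalized.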
ATCTCTAGGTAACAAGTTCAGTGAAAGAGAGGAC gave a PBM binding z-score of 1.82.
Still for that read-out and setting: in the case of ACTTACGGGTCATCGAGGTTATAGCACGCGTATA it was 5.8; in that of CCGACTGGGGCAGAAAGGCTACCATACCATCCGG, -0.338; in that of ACTTGCAGGCCAAGTTTGGGTCACTCAAACAAAG, 1.87.
AGAACGAGGGCAATGAGTTGTTAGCACGGGTGGC had a PBM binding z-score of 1.23.
Consider CCTTACGGGTCAAGGTTATAGGACGGGTGGTACG, for which the PBM binding z-score was found to be 5.05.
CCTTACAGGTCACTCCAGGTTATAGCATCGGAGT gave a PBM binding z-score of 4.75.
On the same count and under the same terms, in the case of TCTACTAGGTCAGTTGGTCAGCTAACGAGCTGCC it was 2.61; in that of TAGCCTAGGTGAGATCGGGCCAGTATACGCTATA, -0.453; in that of TGTCAAAGTTCAAAGGTAACGGAAGTATCCACAC, 6.04.
In turn, TCATAAAGGTAAAGGTGAAAGTCGAACGATATGA returned a PBM binding z-score of 3.51.
With ACCGAAAGGTCGAGGTGAGTATAGAGAAAGGGAA, the PBM binding z-score was 4.71.
Take GATACAGGCTCAAGGCCAGAGTACGCGTATTGAT: the PBM binding z-score is -0.602.
Turning to TCTTGTAGATCAAGCAGGTTAAGACAGCCTGAGT, the PBM binding z-score is 0.76.
Consider TCGAGTAGGTTACCAATGGAGCATTCAGCTTTCT, for which the PBM binding z-score is 0.92.
For TTACCAAGGTGCGCTGAGGTCGTTGATCCAACTC, the PBM binding z-score turned out to be 0.971.
Same read-out and setting: in the case of TAGCCGAGGTCAGATCGGGCCAGTATACGCTATA it was 4.8.

A further experiment has as its system PPARg:RXRa (NR concentration 180 nM, RXRa partner concentration 90 nM). The experiment is described as above. The method in brief: as §1
Sequence CCTGCTAGGTCATGGTTAGCTAATCTACAGTATG displayed a PBM binding z-score of 2.65.
Consider AATACAGGGTCACTAGGCCAGTGTAGGTACGAAT, for which the PBM binding z-score was 7.83.
Still for that read-out and setting: as for AGAACGAGGTCAATGAGTTGATAGCACGGGTGGC, the figure is 6.36; as for TCTAGCAGGCCAGAGGGTCACTCTAGAGGTACGG, 1.45.
Turning to CCTATTAGTTGACTATAAGGGCAACCGAAGCTCG, the PBM binding z-score amounted to 0.445.
ATCTCTAGGTAAAGATAGTTCAGTGCATGCAAAT: the PBM binding z-score was 0.357.
For the sequence CCTCGGCGGACAACAGGAGGTCAGAGCTGCCAGA, the PBM binding z-score is -0.102.
Regarding AGAATGAGGGTAAGATCAGGGAAACAGAATACAT, the PBM binding z-score is 0.981.
Regarding TCTATTTGTTGAAGGGCAACCGACGAGTCCGTTT, the PBM binding z-score turned out to be 0.0466.
CGTCCAAGGTCAATACTAGGTCAGTGAAAGCATT: the PBM binding z-score stood at 4.52.
For GCTACTGGGGCATCAGCAGGTTACCATAACTTAA, the PBM binding z-score is 2.37.
Same read-out and setting: as for CCTCCAAGGTCAGCAGGTCAGTGAAAGCGACGTG, the figure is 4.14; as for CCGACTGGGGCAGAAAGGTTACCATTCCATCCGG, 1.48.
On to CCTACTTGGTCAAGGTCACACACGCTATAGGTAC, for which the PBM binding z-score turned out to be 3.75.
The same measure, in the same setting: in the case of CCTGCTAGGTGAATGGTCAGCTAAAGCAGCTCGC it was 2.89; in that of TCTTGTAGATCAAAAGTTAAGAAAGCCGAAGCCT, 1.83.
Turning to CCTTACGGGTCACGCCAGGTTATAGCATCGGAGT, the PBM binding z-score amounted to 6.03.
For GCGACTGGGGCAAAGCAGGTTAACATAAGGTTGG, the PBM binding z-score was found to be 1.62.
On the same count and under the same terms, in the case of GCGACTGCGGCAAAGCAGGTTACCATAAGGTTGG it was 0.3.
Turning to TAGCCTAGGTCAGATCGGGCCAATATACGCTATA, the PBM binding z-score came out at 0.875.
AGAACGAGGGCACGTTGAGTTGATAGCAGAGTAG came in with a PBM binding z-score of 2.19.
On the same count and under the same terms, in the case of ACAAGCAGGCCAAGTTTGGGTCACTCAAACAAAG it was 0.101; in that of ATCTCTAGGTAACAAGTTCAGTGAAAGAGAGGAC, 1.52; in that of ACTTACGGGTCATCGAGGTTATAGCACGCGTATA, 5.44.
The sequence CCGACTGGGGCAGAAAGGCTACCATACCATCCGG yielded a PBM binding z-score of 0.703.
In turn, ACTTGCAGGCCAAGTTTGGGTCACTCAAACAAAG yielded a PBM binding z-score of 0.148.
Same read-out and setting: in the case of AGAACGAGGGCAATGAGTTGTTAGCACGGGTGGC it was 1.18; in that of CCTTACGGGTCAAGGTTATAGGACGGGTGGTACG, 4.55.
For the sequence CCTTACAGGTCACTCCAGGTTATAGCATCGGAGT, the PBM binding z-score worked out at 3.81.
Regarding TCTACTAGGTCAGTTGGTCAGCTAACGAGCTGCC, the PBM binding z-score came out at 4.64.
In turn, TAGCCTAGGTGAGATCGGGCCAGTATACGCTATA registered a PBM binding z-score of 0.201.
TGTCAAAGTTCAAAGGTAACGGAAGTATCCACAC yielded a PBM binding z-score of 8.79.
Same read-out and setting: as for TCATAAAGGTAAAGGTGAAAGTCGAACGATATGA, the figure is 4.7; as for ACCGAAAGGTCGAGGTGAGTATAGAGAAAGGGAA, 3.28.
In turn, GATACAGGCTCAAGGCCAGAGTACGCGTATTGAT had a PBM binding z-score of 0.777.
TCTTGTAGATCAAGCAGGTTAAGACAGCCTGAGT: the PBM binding z-score is 0.0477.
Same read-out and setting: as for TCGAGTAGGTTACCAATGGAGCATTCAGCTTTCT, the figure is 0.264.
As to TTACCAAGGTGCGCTGAGGTCGTTGATCCAACTC, the PBM binding z-score was -0.397.
Turning to TAGCCGAGGTCAGATCGGGCCAGTATACGCTATA, the PBM binding z-score amounted to 3.14.

A further experiment has as its system PPARg:RXRa 270nM:90nM, anti-RXR (NR concentration 270 nM, RXRa partner concentration 90 nM). The experiment is described as above. The method in brief: as §1
CCTGCTAGGTCATGGTTAGCTAATCTACAGTATG registered a PBM binding z-score of 3.06.
The sequence AATACAGGGTCACTAGGCCAGTGTAGGTACGAAT yielded a PBM binding z-score of 6.59.
The same measure, in the same setting: as for AGAACGAGGTCAATGAGTTGATAGCACGGGTGGC, the figure is 6.01; as for TCTAGCAGGCCAGAGGGTCACTCTAGAGGTACGG, 2.77.
On to CCTATTAGTTGACTATAAGGGCAACCGAAGCTCG, for which the PBM binding z-score stood at 0.0483.
The sequence ATCTCTAGGTAAAGATAGTTCAGTGCATGCAAAT registered a PBM binding z-score of 0.286.
Regarding CCTCGGCGGACAACAGGAGGTCAGAGCTGCCAGA, the PBM binding z-score was determined as 0.0174.
In turn, AGAATGAGGGTAAGATCAGGGAAACAGAATACAT returned a PBM binding z-score of 0.698.
TCTATTTGTTGAAGGGCAACCGACGAGTCCGTTT: the PBM binding z-score was 2.21.
The sequence CGTCCAAGGTCAATACTAGGTCAGTGAAAGCATT yielded a PBM binding z-score of 4.7.
Sequence GCTACTGGGGCATCAGCAGGTTACCATAACTTAA had a PBM binding z-score of 2.01.
Same read-out and setting: as for CCTCCAAGGTCAGCAGGTCAGTGAAAGCGACGTG, the figure is 4.24; as for CCGACTGGGGCAGAAAGGTTACCATTCCATCCGG, 2.66.
With CCTACTTGGTCAAGGTCACACACGCTATAGGTAC, the PBM binding z-score was found to be 3.87.
With CCTGCTAGGTGAATGGTCAGCTAAAGCAGCTCGC, the PBM binding z-score stood at 4.11.
On to TCTTGTAGATCAAAAGTTAAGAAAGCCGAAGCCT, for which the PBM binding z-score is 4.32.
With CCTTACGGGTCACGCCAGGTTATAGCATCGGAGT, the PBM binding z-score is 6.08.
For the sequence GCGACTGGGGCAAAGCAGGTTAACATAAGGTTGG, the PBM binding z-score was 1.19.
With GCGACTGCGGCAAAGCAGGTTACCATAAGGTTGG, the PBM binding z-score was -0.534.
For TAGCCTAGGTCAGATCGGGCCAATATACGCTATA, the PBM binding z-score worked out at 0.613.
Consider AGAACGAGGGCACGTTGAGTTGATAGCAGAGTAG, for which the PBM binding z-score stood at 1.42.
Same read-out and setting: as for ACAAGCAGGCCAAGTTTGGGTCACTCAAACAAAG, the figure is 0.443.
The same measure, in the same setting: as for ATCTCTAGGTAACAAGTTCAGTGAAAGAGAGGAC, the figure is 1.92.
Consider ACTTACGGGTCATCGAGGTTATAGCACGCGTATA, for which the PBM binding z-score was 5.54.
As for CCGACTGGGGCAGAAAGGCTACCATACCATCCGG, the PBM binding z-score was -0.0777.
With ACTTGCAGGCCAAGTTTGGGTCACTCAAACAAAG, the PBM binding z-score was determined as 0.667.
AGAACGAGGGCAATGAGTTGTTAGCACGGGTGGC returned a PBM binding z-score of 0.817.
On to CCTTACGGGTCAAGGTTATAGGACGGGTGGTACG, for which the PBM binding z-score worked out at 4.69.
Turning to CCTTACAGGTCACTCCAGGTTATAGCATCGGAGT, the PBM binding z-score turned out to be 3.66.
Turning to TCTACTAGGTCAGTTGGTCAGCTAACGAGCTGCC, the PBM binding z-score was determined as 4.2.
Turning to TAGCCTAGGTGAGATCGGGCCAGTATACGCTATA, the PBM binding z-score was -0.291.
In the case of TGTCAAAGTTCAAAGGTAACGGAAGTATCCACAC, the PBM binding z-score came to 7.85.
As for TCATAAAGGTAAAGGTGAAAGTCGAACGATATGA, the PBM binding z-score amounted to 5.2.
Same read-out and setting: as for ACCGAAAGGTCGAGGTGAGTATAGAGAAAGGGAA, the figure is 3.78.
Take GATACAGGCTCAAGGCCAGAGTACGCGTATTGAT: the PBM binding z-score stood at 0.34.
In the case of TCTTGTAGATCAAGCAGGTTAAGACAGCCTGAGT, the PBM binding z-score is 1.3.
Sequence TCGAGTAGGTTACCAATGGAGCATTCAGCTTTCT displayed a PBM binding z-score of 1.16.
As for TTACCAAGGTGCGCTGAGGTCGTTGATCCAACTC, the PBM binding z-score is -0.0544.
The sequence TAGCCGAGGTCAGATCGGGCCAGTATACGCTATA gave a PBM binding z-score of 3.56.

(Values after the supplement of paper PMC6555819.)
